Measured values published in PubChem BioAssay (Tox21).
Inconclusive results are not listed. The source made the active and inactive calls. Unless noted, calls follow the shape of the dose curve; as a rule, active = well fitted curve in the direction sought with a large enough effect in the repeat runs; inconclusive = weak or mixed curves; inactive = no such curve, though single readings can be large; an effect the other way counts as inactive or inconclusive.

Columns and labels:
[1] = qHTS assay to identify small molecule antagonists of the sonic hedgehog signaling (Shh) pathway (AID 1259369; calls by dose curve; also: nearly all actives have a fitted effect of over 45% in size)
Outline: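 Inhibition of Shh signalling is measured as reduced Gli1-response-element firefly luciferase output in an NIH/3T3-derived stable reporter clone stimulated with conditioned medium for 24hr.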

[2] = target: Estrogen receptor beta (Homo sapiens) (UniProt Q92731); experiment: qHTS assay to identify small molecule agonists of the estrogen receptor beta (ER-beta) signaling pathway (AID 1259377; active = well fitted activation curve with a large enough effect in the signal ratio in the repeat runs, not every such curve was filed as active; the % refers to the signal ratio)
Sequence of Estrogen receptor beta (Homo sapiens) (Q92731 whole entry, looked up): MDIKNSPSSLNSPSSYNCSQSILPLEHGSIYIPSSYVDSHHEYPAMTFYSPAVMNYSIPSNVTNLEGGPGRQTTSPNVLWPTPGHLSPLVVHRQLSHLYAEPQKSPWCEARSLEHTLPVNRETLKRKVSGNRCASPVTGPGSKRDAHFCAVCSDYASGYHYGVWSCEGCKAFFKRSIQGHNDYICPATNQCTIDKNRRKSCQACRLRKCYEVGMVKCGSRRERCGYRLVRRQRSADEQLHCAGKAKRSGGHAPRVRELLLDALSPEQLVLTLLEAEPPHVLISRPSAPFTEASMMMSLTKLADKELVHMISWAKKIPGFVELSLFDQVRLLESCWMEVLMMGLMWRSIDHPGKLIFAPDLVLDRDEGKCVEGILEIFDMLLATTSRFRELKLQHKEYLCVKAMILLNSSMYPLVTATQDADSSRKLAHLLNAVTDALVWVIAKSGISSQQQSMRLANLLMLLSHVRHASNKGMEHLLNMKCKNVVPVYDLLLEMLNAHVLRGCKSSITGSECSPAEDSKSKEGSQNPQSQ
Outline: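 Reporter cells (HEK293T, ER-beta-UAS-bla) receive compounds or DMSO after a 6 hr pre-incubation. They then incubate 16 hr at 37C/5% CO2, and fluorescence from LiveBLAzer B/G substrate is measured after 2 hours at room temperature.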

[3] = target: Estrogen receptor beta (Homo sapiens) (UniProt Q92731); experiment: qHTS assay to identify small molecule antagonists of the estrogen receptor beta (ER-beta) signaling pathway (AID 1259378; active = well fitted inhibition curve with a large enough effect in the signal ratio in the repeat runs, not every such curve was filed as active; the % refers to the signal ratio)
Outline: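 ER-beta-UAS-bla HEK293T cells in 2% charcoal-stripped FBS medium treated with compound plus 1nM final 17-beta-estradiol for 16 hr at 37C. Beta-lactamase reporter read by FRET substrate fluorescence after 2 hours at room temperature.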

[4] = qHTS assay to identify small molecule agonists of the androgen receptor (AR) signaling pathway in the presence of an antagonist - cell viability counter screen (AID 1259379);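 also: MDA-kb2 human breast cancer cells carrying an MMTV luciferase reporter; series mostly up to about 92 µM; nearly all actives have a fitted effect of over 25% in size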
Outline: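 Fluorescence from CellTiter-Fluor, added after 15 hr and read 1 hr later, gave cell viability. Cells were MDA-kb2 exposed to compounds (15 concentrations) in the presence of 3.0uM nilutamide at 37C, 0% CO2.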

[5] = qHTS assay to identify small molecule agonists of the estrogen receptor beta (ER-beta) signaling pathway - cell viability counter screen (AID 1259380); also: nearly all actives have a fitted effect of over 30% in size
Outline: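 Same-well viability counter screen. Cells: ER-beta-UAS-bla HEK293T, plated 6 hr before compound, in 2% charcoal-stripped FBS. Compound exposure 16 hr, 37C; viability by CellTiter-Glo luminescence after 30 min at room temperature.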

[6] = qHTS assay to identify small molecule antagonists of the estrogen receptor beta (ER-beta) signaling pathway - cell viability counter screen (AID 1259382); also: series mostly up to about 92 µM; nearly all actives have a fitted effect of over 55% in size
Outline: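 Following a 6 hr plating period, HEK293T cells carrying a UAS-driven beta-lactamase reporter under ER-beta control received compounds and 1nM E2 (final). After 16 hr at 37C and 2 hr substrate loading, CellTiter-Glo luminescence indicated viability.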

[7] = qHTS assay to identify small molecule agonists of the estrogen receptor alpha (ER-alpha) signaling pathway in the presence of an antagonist - cell viability counter screen (AID 1259386);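 also: series mostly up to about 92 µM; cells exposed to compounds for 22 h at 37 °C before the viability read; nearly all actives have a fitted effect of over 30% in size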
Outline: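 Cells are starved of estrogens for 5 days in charcoal-stripped serum, seeded for 24hr and co-treated with ICI-182,780 (10.0nM final) and test compounds. After 22hr at 37C, viability is read as CellTiter-Fluor fluorescence.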

[8] = target: Progesterone receptor (Homo sapiens) (UniProt P06401); experiment: qHTS assay to identify small molecule agonists of the progesterone receptor (PR) signaling pathway (AID 1346784; calls by dose curve; also: nearly all actives have a fitted effect of over 30% in size)
Sequence of Progesterone receptor (Homo sapiens) (P06401 whole entry, looked up): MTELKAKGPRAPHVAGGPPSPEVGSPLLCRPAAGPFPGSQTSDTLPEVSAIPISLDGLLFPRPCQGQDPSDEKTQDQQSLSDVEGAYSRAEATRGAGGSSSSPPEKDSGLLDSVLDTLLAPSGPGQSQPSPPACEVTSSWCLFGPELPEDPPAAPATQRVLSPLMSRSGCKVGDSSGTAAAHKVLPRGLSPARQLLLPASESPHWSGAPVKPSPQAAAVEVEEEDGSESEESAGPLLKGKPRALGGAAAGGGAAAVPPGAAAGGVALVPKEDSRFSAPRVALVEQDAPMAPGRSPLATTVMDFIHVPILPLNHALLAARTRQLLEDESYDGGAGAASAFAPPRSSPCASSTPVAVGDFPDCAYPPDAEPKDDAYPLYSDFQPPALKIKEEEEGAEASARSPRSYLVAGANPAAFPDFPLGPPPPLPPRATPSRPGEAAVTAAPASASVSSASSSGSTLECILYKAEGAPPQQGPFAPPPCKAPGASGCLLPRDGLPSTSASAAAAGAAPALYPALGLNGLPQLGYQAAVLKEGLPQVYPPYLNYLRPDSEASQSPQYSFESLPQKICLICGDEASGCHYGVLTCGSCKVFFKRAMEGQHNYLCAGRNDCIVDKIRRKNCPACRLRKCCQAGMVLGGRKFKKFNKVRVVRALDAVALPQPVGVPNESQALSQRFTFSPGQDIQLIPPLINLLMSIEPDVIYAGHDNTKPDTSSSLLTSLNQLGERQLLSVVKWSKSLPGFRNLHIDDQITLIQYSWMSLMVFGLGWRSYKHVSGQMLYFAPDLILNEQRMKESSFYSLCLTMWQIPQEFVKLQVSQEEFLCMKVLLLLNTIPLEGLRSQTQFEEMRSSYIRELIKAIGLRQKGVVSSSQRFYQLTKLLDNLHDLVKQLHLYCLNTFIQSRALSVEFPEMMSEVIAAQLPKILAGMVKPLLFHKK
Outline: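 Reporter assay, GripTite PR-UAS-bla HEK 293T cells: 16 hr exposure to DMSO-dissolved compounds at 37C, 5% CO2, in steroid-depleted (2% charcoal-stripped FBS) medium; beta-lactamase measured by FRET fluorescence.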

[9] = target: Progesterone receptor (Homo sapiens) (UniProt P06401); experiment: qHTS assay to identify small molecule antagonists of the progesterone receptor (PR) signaling pathway (AID 1346795; active = well fitted inhibition curve with a large enough effect in the signal ratio in the repeat runs, not every such curve was filed as active; the % refers to the signal ratio)
Outline: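 Stimulus R5020 at 1 nM final; cells HEK293T PR-UAS-bla; medium with 2% charcoal-stripped FBS; compound exposure 16 hr at 37C, 5% CO2; detection by FRET beta-lactamase substrate, 2 hr, room temperature.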

[10] = qHTS assay to identify small molecule agonists of the progesterone receptor (PR) signaling pathway - cell viability counter screen (AID 1346799; calls by dose curve; also: nearly all actives have a fitted effect of over 45% in size)
Outline: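 Multiplexed viability read: CellTiter-Glo luminescence, 30 min RT, following LiveBLAzer FRET measurement on PR-UAS-bla HEK293T cells exposed to compounds 16 hr.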

[11] = qHTS assay to identify small molecule antagonists of the TGF-beta/Smad signaling pathway - cell viability counter screen (AID 1346824); also: nearly all actives have a fitted effect of over 50% in size
Outline: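 SBE-bla HEK 293T cells, incubated overnight, then compound plus 0.25 ng/mL TGF-beta1 (stock added) for 5 hr at 37 C. Viability was read in the same wells by CellTiter-Glo luminescence after 30 min at room temperature.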

[12] = qHTS assay to identify small molecule agonists of the TGF-beta/Smad signaling pathway - cell viability counter screen (AID 1346829); also: top concentration of the series differs between compounds; nearly all actives have a fitted effect of over 45% in size
Outline: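 Luminescence from CellTiter-Glo, read after a 30 min room-temperature incubation, gives cell viability of SBE-bla HEK 293T cells treated 5 hr with compounds at 37 C.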

[13] = target: Thyrotropin-releasing hormone receptor (Homo sapiens) (UniProt P34981); experiment: qHTS assay to identify small molecule antagonists of the thyrotropin-releasing hormone receptor (TRHR) signaling pathway (AID 1346877; active = well fitted inhibition curve with a large enough effect in the repeat runs, not every such curve was filed as active; also: series mostly up to about 51 µM)
Sequence of Thyrotropin-releasing hormone receptor (Homo sapiens) (P34981 whole entry, looked up): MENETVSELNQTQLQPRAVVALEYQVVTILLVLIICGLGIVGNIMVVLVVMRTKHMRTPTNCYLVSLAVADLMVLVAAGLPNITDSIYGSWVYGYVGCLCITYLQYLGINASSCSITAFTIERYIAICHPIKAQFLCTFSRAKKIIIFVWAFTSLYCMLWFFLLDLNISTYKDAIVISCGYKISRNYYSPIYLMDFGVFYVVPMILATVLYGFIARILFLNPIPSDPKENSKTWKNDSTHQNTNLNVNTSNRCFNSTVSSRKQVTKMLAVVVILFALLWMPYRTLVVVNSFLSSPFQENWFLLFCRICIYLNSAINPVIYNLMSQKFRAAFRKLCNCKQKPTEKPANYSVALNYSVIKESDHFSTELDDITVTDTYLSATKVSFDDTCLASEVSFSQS
Outline: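 Cells (TRHR-HEK293) are plated and kept 18 h at 37 °C/5% CO2. A calcium-sensitive dye is added for 2 h, compound follows for 5 min at room temperature, and TRH is then given at 1 nM final.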

[14] = target: Thyrotropin-releasing hormone receptor (Homo sapiens) (UniProt P34981); experiment: qHTS assay to identify small molecule agonists of the thyrotropin-releasing hormone receptor (TRHR) signaling pathway (AID 1346891; calls by dose curve; also: series mostly up to about 58 µM)
Outline: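 Readout was intracellular calcium fluorescence in TRHR-Hek293 cells. Cells were incubated 18 h, dye-loaded 2 h at 37 °C, and treated with compound in agonist mode.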

[15] = target: Estrogen receptor (Homo sapiens) (UniProt P03372); experiment: qHTS assay to identify small molecule agonists of the estrogen receptor alpha (ER-alpha) signaling pathway in the presence of an antagonist (AID 1259383; calls by dose curve; also: top concentration of the series differs between compounds; nearly all actives have a fitted effect of over 15% in size)
Sequence of Estrogen receptor (Homo sapiens) (P03372 whole entry, looked up): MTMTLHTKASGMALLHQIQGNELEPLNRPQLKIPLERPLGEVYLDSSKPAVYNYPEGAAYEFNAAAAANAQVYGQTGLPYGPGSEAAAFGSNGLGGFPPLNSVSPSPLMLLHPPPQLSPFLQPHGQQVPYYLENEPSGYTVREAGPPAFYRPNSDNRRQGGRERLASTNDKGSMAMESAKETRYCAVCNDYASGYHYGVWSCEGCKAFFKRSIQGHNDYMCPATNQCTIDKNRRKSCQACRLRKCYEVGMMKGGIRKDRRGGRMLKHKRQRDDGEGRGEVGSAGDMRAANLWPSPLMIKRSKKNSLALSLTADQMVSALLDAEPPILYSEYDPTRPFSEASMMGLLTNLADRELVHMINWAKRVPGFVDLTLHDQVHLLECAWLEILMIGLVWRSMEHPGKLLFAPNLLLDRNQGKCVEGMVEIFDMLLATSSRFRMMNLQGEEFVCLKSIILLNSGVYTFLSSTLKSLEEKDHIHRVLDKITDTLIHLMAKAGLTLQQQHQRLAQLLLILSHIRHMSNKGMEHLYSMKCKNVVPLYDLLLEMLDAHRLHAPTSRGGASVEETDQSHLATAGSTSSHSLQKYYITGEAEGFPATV
Outline: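 Cells are hormone-deprived for 5 days (charcoal-stripped FBS, no phenol red), plated for 24hr, spiked with 10.0nM ICI-182,780, then dosed at 15 concentrations. After 22hr at 37C, ONE-Glo luminescence reports ERE-luciferase activity.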

[16] = qHTS assay to identify small molecule antagonists of the progesterone receptor (PR) signaling pathway - cell viability counter screen (AID 1346798); also: series mostly up to about 92 µM; nearly all actives have a fitted effect of over 50% in size
Outline: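 In the same plates used for the beta-lactamase readout, cell viability of compound- and R5020-treated PR-UAS-bla HEK293T cells (16 hr, 37C) was assessed by CellTiter-Glo luminescence.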

[17] = qHTS assay to identify small molecule agonists of the TGF-beta/Smad signaling pathway (AID 1346859; active = well fitted activation curve with a large enough effect in the signal ratio in the repeat runs, not every such curve was filed as active; the % refers to the signal ratio; also: series mostly up to about 77 µM)
Outline: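 Screening used HEK 293T SBE-bla cells at 4,000/well. Test agents: 5 hr, 37 C. Detection: FRET substrate, 2 hr RT, then excitation 405 nm with emissions at 460 and 530 nm.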

[18] = qHTS assay to identify small molecule agonists or antagonists of the thyroid stimulating hormone receptor (TSHR) signaling pathway - wild type cell line counter screen (AID 1259384; calls by dose curve)
Outline: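 Wild-type Hek293 cells, 800/well, 18 h at 37C, then compound with Ro20-1724 for 30 min RT. cAMP by HTRF (cAMP-d2/anti-cAMP cryptate), 1 h RT, fluorescence read. 15 concentrations, triplicates.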

[19] = target: Thyrotropin receptor (Homo sapiens) (UniProt P16473); experiment: qHTS assay to identify small molecule antagonists of the thyroid stimulating hormone receptor (TSHR) signaling pathway (AID 1259385; calls by dose curve; also: nearly all actives have a fitted effect of over 20% in size)
Sequence of Thyrotropin receptor (Homo sapiens) (P16473 whole entry, looked up): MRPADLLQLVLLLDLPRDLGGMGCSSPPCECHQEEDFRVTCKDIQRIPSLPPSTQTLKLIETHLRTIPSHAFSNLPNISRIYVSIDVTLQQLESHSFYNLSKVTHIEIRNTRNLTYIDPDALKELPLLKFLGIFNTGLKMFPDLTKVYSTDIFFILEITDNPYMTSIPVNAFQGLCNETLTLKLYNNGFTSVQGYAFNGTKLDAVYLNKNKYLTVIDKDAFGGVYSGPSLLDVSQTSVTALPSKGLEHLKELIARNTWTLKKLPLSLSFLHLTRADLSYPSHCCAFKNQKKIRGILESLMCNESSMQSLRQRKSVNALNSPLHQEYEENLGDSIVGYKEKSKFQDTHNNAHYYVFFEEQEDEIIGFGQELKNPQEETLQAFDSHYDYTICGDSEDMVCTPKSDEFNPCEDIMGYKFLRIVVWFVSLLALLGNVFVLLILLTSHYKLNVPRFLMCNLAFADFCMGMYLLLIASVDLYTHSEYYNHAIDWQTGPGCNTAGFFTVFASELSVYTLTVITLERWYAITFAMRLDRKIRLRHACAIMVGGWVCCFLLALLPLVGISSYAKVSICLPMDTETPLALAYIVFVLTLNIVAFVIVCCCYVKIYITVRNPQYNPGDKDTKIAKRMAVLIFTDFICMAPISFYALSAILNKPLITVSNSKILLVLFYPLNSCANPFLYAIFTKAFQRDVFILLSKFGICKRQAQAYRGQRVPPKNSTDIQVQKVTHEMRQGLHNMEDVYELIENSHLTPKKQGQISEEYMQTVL
Outline: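 TSHR-HEK293 cells (800/well) plated 18 h, then compounds with Ro20-1724 and TSH at 1.5 ng/mL final, 30 min at room temperature. cAMP quantified by HTRF (cAMP-d2/anti-cAMP-cryptate, 1 h); 15 concentrations in triplicate.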

[20] = target: Androgen receptor (Homo sapiens) (UniProt P10275); experiment: qHTS assay to identify small molecule agonists of the androgen receptor (AR) signaling pathway in the presence of an antagonist (AID 1259381; calls by dose curve; also: nearly all actives have a fitted effect of over 15% in size)
Sequence of Androgen receptor (Homo sapiens) (P10275 whole entry, looked up): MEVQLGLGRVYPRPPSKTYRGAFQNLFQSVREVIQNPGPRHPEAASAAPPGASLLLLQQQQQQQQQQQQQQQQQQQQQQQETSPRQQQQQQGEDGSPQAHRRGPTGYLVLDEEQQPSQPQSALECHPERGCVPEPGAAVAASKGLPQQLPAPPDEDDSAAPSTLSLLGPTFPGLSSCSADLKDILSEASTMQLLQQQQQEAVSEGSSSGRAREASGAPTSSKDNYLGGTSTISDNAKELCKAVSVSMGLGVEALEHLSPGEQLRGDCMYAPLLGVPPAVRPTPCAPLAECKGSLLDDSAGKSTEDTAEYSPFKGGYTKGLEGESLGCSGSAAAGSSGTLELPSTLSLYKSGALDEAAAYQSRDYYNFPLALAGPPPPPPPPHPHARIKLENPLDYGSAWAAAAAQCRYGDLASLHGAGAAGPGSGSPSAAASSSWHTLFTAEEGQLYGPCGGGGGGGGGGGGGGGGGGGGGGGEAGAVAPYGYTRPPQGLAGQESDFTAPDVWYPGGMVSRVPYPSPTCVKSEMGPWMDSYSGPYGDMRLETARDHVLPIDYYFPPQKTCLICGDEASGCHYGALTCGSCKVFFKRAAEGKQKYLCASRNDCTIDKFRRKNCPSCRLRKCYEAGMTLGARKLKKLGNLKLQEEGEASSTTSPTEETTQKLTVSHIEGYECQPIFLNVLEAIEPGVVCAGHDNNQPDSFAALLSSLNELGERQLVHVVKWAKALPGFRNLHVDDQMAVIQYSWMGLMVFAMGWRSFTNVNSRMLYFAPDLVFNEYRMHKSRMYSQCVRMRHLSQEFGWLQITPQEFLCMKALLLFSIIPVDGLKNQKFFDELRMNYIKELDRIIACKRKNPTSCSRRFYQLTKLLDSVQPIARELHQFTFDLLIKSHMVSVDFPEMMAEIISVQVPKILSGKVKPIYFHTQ
Outline: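 Cells are MDA-kb2 (human breast carcinoma, MMTV-luc, AR/GR responsive). Nilutamide is present at 3.0uM final throughout; compounds are added at 15 concentrations and incubated 16hr at 37C before ONE-Glo luminescence detection.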

Measured: Potency

CC(=O)OC/C=C/c1ccccc1
not listed: [15] | [16] | [17] | [18] | [19] | [20]
inactive: all other assays above

CCOC(=O)CC(=O)c1cc(F)c(Cl)nc1Cl
not listed: [13] | [14] | [18] | [19] | [20]
inactive: all other assays above

CCOC(=O)CC(C)C
not listed: [5] | [9] | [20]
inactive: all other assays above

N[C@H]1C(O)O[C@H](CO)[C@H](O)[C@@H]1O (stereo partly drawn)
not listed: [16] | [19]
inactive: all other assays above

O=c1c2ccccc2nnn1CCl
not listed: [10] | [18] | [19] | [20]
inactive: all other assays above

CC(=O)O[C@@H]1C(=O)O[C@@H]2[C@H]1OC(=O)[C@@H]2OC(C)=O
not listed: [20]
inactive: all other assays above

CC(C)(C)c1ccc(OCC2CO2)cc1 (stereo not drawn)
not listed: [5] | [16] | [20]
inactive: all other assays above

O=C1CCCCCO1
not listed: [9] | [17] | [20]
inactive: all other assays above
